About 83,000 compounds went through this panel and 20% of them were active in at least one assay; those are over-represented in the sample as a whole.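 Values shown are percent growth following 48 h exposure of cells in 96-well plates to a single concentration of compound; below 10 was considered active.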 Calls of active or inactive are those of the source.
The molecules below were run on T-47D breast (assay: NCI-60 one-dose screen, 48 h (100 = growth as untreated, 0 = no growth, -100 = all killed)). Conditions: 10 µM unless noted.

| Compound | growth |
| --- | --- |
| CCOc1ccc(-n2nc(C(=O)NCc3ccccc3OC)nc2-c2cc(OC)c(OC)c(OC)c2)cc1 | 17% (inactive) |
| O=C(CCCCCCN1CC(=O)N2[C@H](c3ccc(Br)cc3)c3[nH]c4ccccc4c3C[C@@H]2C1=O)NO | 9.61% (active) |
| CCN1C(=O)N(CC)C2Nn3c(s/c(=C\c4ccccc4Br)c3=O)=NC21 (stereo unspecified) | 62.1% (inactive) |
| COC(=O)c1nc(-c2ccccc2)oc1S(=O)(=O)NCC(c1ccc(Cl)cc1)N1CCOCC1 (stereo unspecified) | 53.5% (inactive) |
| CC1=C(C(=O)Nc2nc(-c3ccc(Cl)cc3)cs2)[C@H](c2ccc(O)cc2)NC(=O)N1 | 70.5% (inactive) |
| COc1ccc(C(=O)c2cc3c(N)c(C(=O)Nc4ccccc4)sc3nc2C)cc1 | 39% (inactive) |
| C#CC#CC#CC#CC#CC#CC#CC#CC[C@@H]1OC[C@@H](COC(=O)O[C@@H](C(=O)O[C@H]2C[C@@]3(O)[C@@H](OC(=O)c4ccccc4)[C@@H]4[C@]5(OC(C)=O)CO[C@@H]5C[C@H](O)[C@@]4(C)C(=O)[C@H](OC(C)=O)C(=C2C)C3(C)C)[C@@H](NC(=O)c2ccccc2)c2ccccc2)O1 | 91.3% (inactive) |
| CNCc1cccc2c1OCCOCCOCCNS(=O)(=O)c1ccc(cc1)-c1cnc(N)c(n1)C(=O)N2 | 70.4% (inactive) |
| CC1(C)OB(O)c2cc(-c3nc4ccc5[nH]ncc5c4c4c3CCCC4)ccc21 | 34.9% (inactive) |
| COc1ccc(/C=C2\COc3ccc(O)cc3C2=O)cc1 | 87.9% (inactive) |
| CN1C(=O)/C(=C/c2ccc(C(=O)Nc3ncc(Cc4cccc(Cl)c4)s3)cc2)SC1=S | 42.7% (inactive) |
| CN(C)c1ccc(-c2nc(-c3ccccc3)c(-c3ccccc3)[nH]2)cc1 | 79.3% (inactive) |
| Cc1n[nH]c2ccc(Br)cc2c1=O | 94.6% (inactive) |
| CCOc1cccc(/C=N/NC(=O)c2cccc(Nc3ccnc(C(F)(F)F)c3)c2)c1O | 27.6% (inactive) |
| COc1ccc(CNc2c3ccccc3nc3ccccc23)c(OC)c1 | 52.9% (inactive) |
| COc1ccc2c(c1)c(-c1nc(-c3c[nH]c4ncccc34)cs1)cn2CCO | 23.4% (inactive) |
| COc1ccc(C(O)c2cc3c(N)c(C(=O)Nc4cccc(Cl)c4C)sc3nc2C)cc1 (stereo unspecified) | 30.5% (inactive) |
| CC1CCN(C(=S)SCC(=O)NC(=O)c2ccccc2)CC1 | 84.7% (inactive) |

| Compound | growth |
| --- | --- |
| CS(=O)(=O)Nc1cc(-c2ccc3ncc(C#N)c(Nc4ccc(F)c(Cl)c4)c3c2)cnc1Cl | -13.3% (active) |
| CCN1C(=O)N(CC)C2C1NN=c1s/c(=C3\C(=O)N(CC(C)C)c4ccccc43)c(=O)n12 (stereo unspecified) | 73.8% (inactive) |
| O=C(CI)NC(=O)NC(=O)NCc1ccccc1 | 18.8% (inactive) |
| CCn1cc(CNc2ccc(C(=O)Nc3cc4cc(OC)c(OC)cc4c(C)n3)cc2)cn1 | -3.23% (active) |
| C=CCN1C(=O)c2cccc3c(N4CCOCC4)ccc(c23)C1=O | -2.1% (active) |
| CC1=C2[C@@H](CC1)[C@]1(C)O[C@@](c3ccccc3)(C[C@H]1OC(=O)CO)[C@H]2OC(=O)/C=C/c1ccccc1 | 65.2% (inactive) |
| CSc1nc(C)c([N+](=O)[O-])c(N)n1 | 107% (inactive) |
| CCOC(=O)c1c(C)nc2c(c1N)/C(=C/c1ccc(OC)cc1)C(=O)N2Cc1ccccc1 | 40.7% (inactive) |
| CCN(CC)Cc1cc(Nc2ccnc3cc(Cl)ccc23)ccc1O | 100% (inactive) |
| Cc1ccc(-c2nc3nc(-c4ccccc4)nc(N4CCCN(S(C)(=O)=O)CC4)c3o2)cc1 | 92.1% (inactive) |
| CCCCCN(CCCCC)CC(O)c1cc(C)c2ccc3cc(C(C)C)ccc3c2c1 (stereo unspecified) | 53.3% (inactive) |
| NC(N)=NS(=O)(=O)c1ccc(NC2=C(I)C(=O)c3ncccc3C2=O)cc1 | 106% (inactive) |
| O=C1/C(=C\c2ccccn2)c2ccccc2N1c1c(Cl)cccc1Cl | 4.47% (active) |
| CCCCNC(=O)Oc1ccc(/C(=C(/C)Cc2ccc(OC)cc2)c2ccc(OCCN3CCCCC3)cc2)cc1 | 37.9% (inactive) |
| O=C(/C=C/c1ccc(Cl)cc1)c1cccc(OCCCOc2cccc(C(=O)/C=C/c3ccc(Cl)cc3)c2)c1 | 78% (inactive) |
| Cc1ccc(/C=C(\C#N)n2nnc3cc(F)c(F)cc32)cc1 | -10.3% (active) |
| O=P(O)(O)OCC1OC(n2cnc3c(NCc4ccco4)ncnc32)C(O)C1O (stereo unspecified) | 42.5% (inactive) |
| O=C(C1=Cc2cc3ccccc3n2Cc2cnnn21)c1ccc(O)cc1 | 44.9% (inactive) |

Source: PubChem BioAssay (NCI)
